For five targets, reporter fold induction results are on record in the supplement of paper PMC3616981.

Compound in the assay: CC(C)c1cccc(C(C)C)c1N1C(=O)c2ccc(O)cc2C1=O
Put plainly: reporter fold induction vs vehicle; higher = higher reporter activity. As to the method:
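Attagene multiplexed transcription-factor reporter assay (48 cis response elements and 25 trans nuclear-receptor constructs) treated with 5HPP-33 at 8 concentrations (0.091–200 µM). The response is fold induction of reporter activity relative to vehicle control. Cell line and time not stated in the paper; tested in ToxCast Phase II for this study.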

Turning to RORg_TRANS, the reporter fold induction turned out to be 1.15 (0.091 µM); 1.17 (0.274 µM); 1.17 (0.823 µM); 1.35 (2.469 µM); 1.43 (7.407 µM); 0.891 (22.22 µM). In addition, the reporter fold induction stood at 0.575 (66.67 µM) and 0.332 (200 µM).

Consider HIF1a_CIS, for which the reporter fold induction is, setting by setting: (0.091 µM) 1.04; (0.274 µM) 1.07; (0.823 µM) 1.03; (2.469 µM) 1.03; (7.407 µM) 1.07; (22.22 µM) 1.22. The reporter fold induction reads like this: (66.67 µM) 0.927; (200 µM) 1.08.

On to Sp1_CIS, for which the reporter fold induction runs as follows: (0.091 µM) 1.04; (0.274 µM) 1.04; (0.823 µM) 1.02; (2.469 µM) 0.989; (7.407 µM) 1.11; (22.22 µM) 1.08. Moreover, the reporter fold induction is, setting by setting: (66.67 µM) 1.39; (200 µM) 2.02.

Regarding TAL_CIS, the reporter fold induction by setting is: (0.091 µM) 1.06; (0.274 µM) 0.981; (0.823 µM) 1.01; (2.469 µM) 0.98; (7.407 µM) 1.11; (22.22 µM) 1.09. Further, the reporter fold induction is, setting by setting: (66.67 µM) 1; (200 µM) 1.28.

NRF1_CIS: the reporter fold induction is, setting by setting: (0.091 µM) 1.01; (0.274 µM) 0.997; (0.823 µM) 1.04; (2.469 µM) 1.01; (7.407 µM) 0.978; (22.22 µM) 0.868. The reporter fold induction was determined as 1.02 (66.67 µM) and 1.44 (200 µM).
